Laboratory results published in PubChem BioAssay AID1671190 (National Center for Advancing Translational Sciences (NCATS), 2021).
Hit rate of the full screen: of about 580,000 compounds, about 6,100 (1.1%) were called active. About 15% were inconclusive and are not listed. The full list was thinned out, with actives kept by preference. Unmarked numbers belong to inactive results. Calls follow the shape of the dose curve; as a rule, active = well fitted inhibition curve with a large enough effect; inconclusive = small, poorly fitted or top-dose-only effect, or another doubt; inactive = no such curve, though single readings can be large or run the other way.

target: Polyunsaturated fatty acid lipoxygenase ALOX12 (Homo sapiens) (UniProt P18054); test: Primary qHTS assay for inhibitors of human arachidonate 12S-lipoxygenase (ALOX12): Round 2; details: purified 12hLO, xylenol orange hydroperoxide absorbance; series mostly up to 108 µM; activity change, negative = inhibition: at the top concentration
Outline: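 Hydroperoxide product was detected by ferrous iron/xylenol orange as the 573 to 405 nm absorbance ratio. Arachidonic acid at 40 uM (final) was turned over for 30 min at room temperature by 150 nM human 12hLO, pH 7.0 Hepes buffer, after 15 min compound preincubation.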
% is scaled to controls: 0 for no effect and ±100 for the full control effect; potency is read from the fitted curve at half-maximal effect.

Sequence of Polyunsaturated fatty acid lipoxygenase ALOX12 (Homo sapiens) (P18054 whole entry, looked up): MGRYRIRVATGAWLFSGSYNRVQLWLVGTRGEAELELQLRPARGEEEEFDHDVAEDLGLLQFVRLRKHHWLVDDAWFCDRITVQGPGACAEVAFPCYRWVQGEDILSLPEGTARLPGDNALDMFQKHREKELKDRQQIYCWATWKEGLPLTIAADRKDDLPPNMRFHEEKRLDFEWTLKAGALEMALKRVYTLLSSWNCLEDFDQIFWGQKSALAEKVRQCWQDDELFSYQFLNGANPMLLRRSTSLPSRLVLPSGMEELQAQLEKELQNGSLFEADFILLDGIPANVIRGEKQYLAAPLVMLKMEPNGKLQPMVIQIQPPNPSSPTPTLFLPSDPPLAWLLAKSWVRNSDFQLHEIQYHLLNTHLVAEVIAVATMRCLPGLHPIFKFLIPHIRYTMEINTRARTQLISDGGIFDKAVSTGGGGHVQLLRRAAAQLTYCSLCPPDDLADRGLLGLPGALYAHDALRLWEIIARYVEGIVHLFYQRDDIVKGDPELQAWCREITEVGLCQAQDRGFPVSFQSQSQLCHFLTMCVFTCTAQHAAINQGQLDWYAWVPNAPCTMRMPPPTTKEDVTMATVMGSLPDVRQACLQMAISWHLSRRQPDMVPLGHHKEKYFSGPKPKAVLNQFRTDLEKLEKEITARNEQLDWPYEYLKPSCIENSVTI

Structure (SMILES)	activity change, negative = inhibition	Potency
Cn1nc(C(C)(C)C)cc1NC(=O)c1cccc(F)c1	-45%	
COCCNC(=O)COc1ccc2c(C)c(Cc3ccccc3)c(=O)oc2c1C	-38.9%	
CCCN(CC(F)(F)F)C(=O)c1ccc(NC(=O)NC(C)C)cc1	-27.5%	
CCN(Cc1nc2ccccc2c(=O)[nH]1)C(=O)Cc1csc(-c2ccc(C)cc2C)n1	3.87%	
O=C(CC(NC(=O)c1ccccc1)c1ccccc1)NC12CC3CC(CC(C3)C1)C2 (configuration not stated)	56.1%	
CCc1ccc(N(Cc2cccs2)C(=O)c2ccccc2C)cc1	5.57%	
N#Cc1ccc(OCC(=O)Nc2nc(-c3ccccn3)cs2)cc1		17.8 µM (active)
COc1ccc(C2Cn3cnc(-c4nc(-c5ccc(OC)cc5OC)no4)c3CO2)cc1 (configuration not stated)	0.752%	
O=C(NCCc1ccccn1)c1nc(Cn2cc([N+](=O)[O-])cn2)no1	1.76%	
CC(=O)N1CCN(C(=O)Cn2c(-c3ccccc3)cc3ccccc32)CC1	-56.7%	
O=C(NCc1ccc(Cl)cc1)c1cc(-c2ccc[nH]2)n[nH]1		31.6 µM (active)
Cc1cc(C)cc(S(=O)(=O)n2cc3c(=O)n(C)c(=O)n(C)c3n2)c1	17.8%	
COC(=O)Nc1ccc(S(=O)(=O)Nc2cc(OC)nc(OC)n2)cc1	-27.3%	
Clc1ccc(Cn2ncc3c(NCc4cccnc4)ncnc32)cc1	9.76%	
CC(Oc1cccc(Cl)c1)C(=O)Nc1ccc(S(=O)(=O)Nc2ncccn2)cc1 (configuration not stated)	-28%	
CCCN(C)C(=O)CCC[C@H]1NC[C@@H]2C[C@H]1CN(Cc1ccccc1)C2	-0.277%	
CCCn1c(=O)c2c(C(F)(F)F)cc(-c3cccs3)nc2n(CCC)c1=O	-9.97%	
CC(C)Oc1ccc(C(=O)NC(C)(C)CO)cc1	-27.6%	
Cc1nn(-c2ccccc2)c2[nH]c(C(F)(F)F)cc(=O)c12	0% [at 57.4 µM]	
Nc1nonc1C(=O)N1CCN(C(=O)Nc2ccccc2)CC1	11.1%	
O=C1CSc2ccc(C(=O)Nc3cccc(COC(=O)c4ccc5c(c4)NC(=O)CS5)c3)cc2N1	30.1%	
O=C(c1cccc(Br)c1)N1CCC(CCc2ccc(O)cc2)CC1	-3.12%	
N#Cc1c(-c2ccc(F)cc2)cc(C2CC2)nc1SCC(=O)c1cccs1	-10.2%	
O=C(Nc1ccc2c(c1)OCCO2)C(=O)c1c[nH]c2cc(F)ccc12	-16.1%	
CCCn1nc(C(=O)Nc2nc(-c3ccc(NC(C)=O)cc3)cs2)c2ccccc2c1=O	9.87%	
CCCNC(=O)C(C)OC(=O)c1cc(=O)[nH]c2ccccc12 (configuration not stated)	-59.8%	

Structure (SMILES)	activity change, negative = inhibition	Potency
CC(CNC(=O)c1cc2ccccc2s1)N1CCCC1 (configuration not stated)	-16.1%	
COc1ccc(C)cc1CN(C)C(=O)CCn1ccc2ccccc21	-19.6%	
CCCOc1ccc(/C(O)=C2/C(=O)C(=O)N(CCN(C)C)C2c2ccc(OC)c(OC)c2)cc1 (configuration not stated)	0%	
CCCC1CCC(=NNC(=S)NCCc2ccccc2)CC1 (configuration not stated)		44.7 µM (active)
Cc1ccc(C(=O)NC(C)C)c(Cl)c1	25.9%	
c1ccc2c(c1)C(=NC1CCCCC1)NC2=NC1CCCCC1		31.6 µM (active)
CC(C)=CCc1ccc(O)c(=O)cc1C(C)C		25.1 µM (active)
Cc1ccc(CN2CCN(C(=O)CCC[C@H]3NC[C@@H]4C[C@H]3CN(Cc3ccccc3)C4)CC2)cc1	-13.9%	
Cc1nn(C)c2c1c(C(F)(F)F)cc(=O)n2C(C)C(=O)NCc1ccc(Cl)cc1 (configuration not stated)	-0.223%	
O=C1[C@@H]2C[C@@H](CN2Cc2ccc3ccccc3n2)Oc2ccccc2N1Cc1ccccc1		8.91 µM (active)
Cc1ccc2[nH]cc(C(C(=O)O)N3CCN(c4ccccc4)CC3)c2c1 (configuration not stated)	69.7%	
NS(=O)(=O)c1ccc2nc(NC(=O)COc3ccccc3)sc2c1	2.54%	
CCOc1ccc(NC(=O)C(=O)c2c[nH]c3ccccc23)cc1	-5.79%	
CN(C)S(=O)(=O)c1ccc(C(=O)NCCN=C2NS(=O)(=O)c3ccccc32)cc1	1.56%	
CC1(C)CC(=O)C2=C(C1)OC(N)=C(C#N)C2c1cccnc1 (configuration not stated)	-14.4%	
O=C(CSc1nc(-c2ccc(F)cc2)cs1)NC1CCCCC1	-28.6%	
COC(=O)c1ccc2nc(-c3ccc(Cl)cc3)c(Cc3cccc(F)c3)n2c1		44.7 µM (active)
CN(C)C(=O)C(NCCc1c[nH]c2ccccc12)c1ccccc1 (configuration not stated)	0.261%	
CC(C)Oc1ccc(NC(=O)c2ccc(Cl)cc2)cc1	11.9%	
Cc1cc(C(F)(F)F)nn1Cc1nc2c3c4c(sc3ncn2n1)CCC4	37.6%	
O=C1c2ccccc2C(=O)N1CCCCCCN1C(=O)c2ccccc2C1=O		35.5 µM (active)
O=C(c1ccc(F)cc1)N1CCCC(c2nn(-c3cccc(Cl)c3)c(=O)[nH]2)C1 (configuration not stated)	5.72%	
CS(=O)(=O)Nc1ccc([C@H]2OCC(=O)N(C3CCOCC3)[C@@H]2CO)cc1	10.1% [at 176 µM]	
COc1ccc(-c2noc(-c3cc4cc(Cl)ccc4oc3=O)n2)cc1OC	-21.2%	
CC(=O)Nc1ccc2c3c(ccc([N+](=O)[O-])c13)CC2	-4.52%	
S=c1[nH]nc(-c2ccc(Cl)cc2)n1CC1CCCO1 (configuration not stated)		44.7 µM (active)
